Compounds with a hit are over-represented: about 3.7% of the library has one in this group of screens.
BRCA1 expr act: increases BRCA1 expression | MCF7-BRCA1-FFLuc reporter, luminescence, 48 h; response scale: scaled: vehicle 0%, 10 µM genistein 100% | Potency, µM (doses to about 46.1 µM), for the others: at the top dose activation, usual class: activators | actives 1.1% (n = 380,000) | AID 624202; further: potency means the concentration at half of the fitted maximal effect; nearly all actives have a fitted effect of over 80% in size
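First, MCF7-BRCA1-FFLuc cells (2000/well) attach for 2 h; next, compounds are pin-added and incubated 48 h at 37 °C; finally, luciferase reagent is added and luminescence read after 15 min.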
B2AR arrestin: recruits beta-arrestin to the human beta2-adrenergic receptor | P07550 | beta-arrestin recruitment to beta2AR, cell-based reporter | Potency, µM (series often up to 46.1 µM), without a hit: at the highest dose activation, usual class: activators | actives 0.02% (n = 330,000);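 further: potency means the concentration at half of the fitted maximal effect; 0% = DMSO controls and full agonism = EC100 isoproterenol or metaproterenol; nearly all actives have a fitted effect of over 65% in size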
RGS4 inh: inhibitors of human regulator of G protein signaling 4; P49798; Transcreener GDP fluorescence polarization, RGS4-accelerated GTP hydrolysis; Potency, µM (titrated, usually from 114 µM), without a hit: at the highest dose activity change, negative = inhibition, usual class: inhibitors; actives 0.039% (n = 390,000); AID 504845; further: potency means the concentration at half of the fitted maximal effect; on the % scale 0 is the no-effect control and ±100 the full control effect; nearly all actives have a fitted effect of over 75% in size
Target sequence (P49798 whole entry, looked up): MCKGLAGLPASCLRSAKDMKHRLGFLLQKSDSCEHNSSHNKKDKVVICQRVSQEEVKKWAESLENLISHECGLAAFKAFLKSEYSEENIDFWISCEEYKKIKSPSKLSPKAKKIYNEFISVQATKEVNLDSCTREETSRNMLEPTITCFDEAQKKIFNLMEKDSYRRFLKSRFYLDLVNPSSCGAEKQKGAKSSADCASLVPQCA
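MLSMR compounds (23 nl, pin-transferred) preincubated 10 min at room temperature with a 500nM (2x) first reagent, then RGS4 at 900nM (2x) plus Transcreener GDP mix added; fluorescence polarization (620/688 nm) read before and after 90 min at 30 °C.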
D3 antag: antagonists of human D3 dopamine receptor | actives 2.5% (n = 360,000) | max response, negative = inhibition, % | D3R cells, DiscoveRx beta-arrestin luminescence, antagonist mode; active compounds read low | P35462; in the data active means max response below about -50%; inconclusive means no clear call, values can overlap the other calls; further: on the % scale 0 is the no-effect control and ±100 the full control effect
Target sequence (P35462 whole entry, looked up): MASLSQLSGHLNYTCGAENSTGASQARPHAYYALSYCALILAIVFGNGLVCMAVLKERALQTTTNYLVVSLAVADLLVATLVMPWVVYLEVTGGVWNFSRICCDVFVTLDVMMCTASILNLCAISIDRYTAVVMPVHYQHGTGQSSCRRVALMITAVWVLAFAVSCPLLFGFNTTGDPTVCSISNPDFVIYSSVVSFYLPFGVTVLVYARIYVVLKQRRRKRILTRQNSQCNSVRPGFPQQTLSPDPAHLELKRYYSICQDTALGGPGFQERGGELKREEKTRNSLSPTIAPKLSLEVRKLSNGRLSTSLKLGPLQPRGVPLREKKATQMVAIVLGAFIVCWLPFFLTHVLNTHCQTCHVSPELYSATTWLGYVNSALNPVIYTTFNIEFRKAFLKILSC
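Cells expressing the human receptor were seeded at 1500 cells/well, incubated overnight at 37 degrees C in 5% CO2, then exposed to library compounds with dopamine controls for 90 minutes at 37 degrees C before luminescent detection.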
PTHR1 agonist: activates the human parathyroid hormone receptor PTHR1; Potency, µM (doses to about 115 µM), for the others: at the top dose activation, usual class: activators; Q03431; HEK293 GP2 PTHR1 cells, GloSensor cAMP luminescence, 1 h; AID 743266; actives 0.075% (n = 410,000); further: potency means the concentration at half of the fitted maximal effect; nearly all actives have a fitted effect of over 55% in size
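HEK-293-derived GP2 cells expressing PTHR1 and a GloSensor cAMP reporter, 3,000/well, plated overnight, given luciferin plus IBMX (each 0.5 mM as added) for 1 h at 37 °C, then compound for 1 h at 37 °C. Luminescence was read after 15 min at room temperature.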
D3 ag: agonists of human D3 dopamine receptor; D3R DiscoveRx beta-arrestin cells, luminescence, 90 min; max activation, %; actives 0.58% (n = 410,000); AID 652048; in the data active means max activation above about 30%; further: 0% is about no effect
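Cells at 1500/well, incubated overnight, then treated with pinned compounds (dopamine as control) for 90 min at 37 degrees C. DiscoveRx reagent added for 30 - 60 minutes at room temperature; luminescence read.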
Active calls of the source: *; i = inactive; ? = inconclusive; . = no result given; + = active, no number; [ ] = remark or other dose. Unless noted, the call rests on the fitted dose curve; in most records, active means well fitted curve in the direction sought with a large enough effect; inconclusive means small, poorly fitted or top-dose-only effect, or another doubt; inactive means no such curve, though single readings can be large; an effect the other way counts as inactive or inconclusive.

SMILES	BRCA1 expr act	B2AR arrestin	RGS4 inh	D3 antag	PTHR1 agonist	D3 ag
O=C(NC(=S)Nc1ccccc1O)c1ccc(Cl)cc1Cl	26%	0%	-30%	-19	-26%	-9
O=C(NCCN1CCc2ccccc2C1)Nc1ccc(F)cc1	4%	0%	-2%	-77*	i	-11
Cc1cc(-c2ccc(F)cc2)nc2cc(C(N)=O)nn12	0%	-1%	-5%	-76*	-5%[57.5 µM]	-16
COC(=O)c1ccccc1NC(=O)c1ccccc1OC	-2%	0%	-28%	-15	17%[57.5 µM]	6
Cc1ccc(C(=O)C2=C(O)C(=O)N(Cc3cccnc3)C2c2cccc(Oc3ccccc3)c2)o1 (stereo not drawn)	0%	.	-6%	-69*	-22%	2
O=C(Nc1ccccc1)c1nn(-c2ccccc2)c(=O)cc1C(F)(F)F	-45%	0%	6%	-50*	i	3
CCOc1cc(Br)c(Br)c(C=Nc2ccc(NC(C)=O)cc2)c1O	-22%	0%	-24%	-100*	i	3
O=C(NCCC1CCCCN1S(=O)(=O)c1cccs1)C(=O)Nc1cccc(F)c1 (stereo not drawn)	-11%	0%	-17%	?	-62%	-12
O=C(OCc1ccc(C(=O)c2ccccc2)cc1)c1cccc(-c2nnc(-c3ccccc3)o2)c1	-76%	0%	-17%	-19	-23%	-6
Nc1c(-c2ccc(Cl)cc2)nnn1-c1ccccc1	7.1µM*	-1%	-29%	-16	-10%[57.5 µM]	1
S=C(NCCCN1CCOCC1)NN=C1c2ccccc2-c2ccccc21	2%	.	.	-71*	-16%	-18
O=C(NCC1CC1)Nc1ccc(Cl)cc1	10µM*	0%	14%	13	-12%	2
CC[C@H](C)[C@H]1CNC(=S)N1CC1CCN(CC2CCC(C)CC2)CC1 (stereo partly drawn)	-3%	.	6%	-104*	-36%	-51
CCOc1ccccc1CN1CCN(CCCn2cccn2)CC1CCO (stereo not drawn)	-16%	-1%	-7%	9	i	1
Cc1ccc(NC(=S)NC2CCN(Cc3ccccc3)CC2)cc1	7%	0%	15%	-61*	i	-27
COc1ccc(/C=N/NC(=O)CN2CCS(=O)(=O)CC2)cc1	0%	0%	14%	-52*	-14%[57.5 µM]	2
O=C(O)c1ccccc1-c1c2cc(I)c(=O)c(I)c-2oc2c(I)c(O)c(I)cc12	3%	.	?	-62*	-14%	-29
Oc1c(CN2CCOCC2)cc(COCc2ccccc2)c2cccnc12	-92%	5.8µM*	1%	-67*	11%	-23
CCc1cccc2c1Sc1ccccc1CC2N1CCNCC1 (stereo not drawn)	-86%	.	-1%	-63*	-12%	-24
Cc1ccc(-c2cccc(C(=O)NCCc3ccccc3)n2)c2ccccc12	-3%	0%	2%	-22	i	-18
O=C(COC(=O)c1cc(Cl)ccc1O)NC(=O)NCc1ccccc1	6%	3%	-17%	1	-11%	11
CC/C(=N\Nc1ccc([N+](=O)[O-])cc1[N+](=O)[O-])c1ccc(O)cc1	-44%	0%	-15%	-12	-25%	2
Cc1c(/C=N/NC(=O)c2ccccc2O)c2ccccn2c1C(=O)c1ccc(F)cc1	-90%	-1%	2%	13	-5%	31*
Cc1ccc(NC(=O)NCc2c(C)nn(C)c2C)cc1Cl	5µM*	0%	12%	7	i	5
OC(CCCN1CCC(O)(c2ccc(Cl)cc2)CC1)c1ccc(F)cc1 (stereo not drawn)	-25%	0%	2%	-114*	i	-95
SMILES	BRCA1 expr act	B2AR arrestin	RGS4 inh	D3 antag	PTHR1 agonist	D3 ag
Cc1nc([N+](=O)[O-])c(Br)n1CC(=O)c1cccc([N+](=O)[O-])c1	2%	0%	-11%	-51*	-35%	6
CC(=O)c1cccc(NC(=O)Cn2c(SCC(=O)Nc3ccc(F)cc3)nc3ccccc32)c1	.	.	-9%	.	-66%	-8
C=CCc1ccc(OCCCCNC2CCCC2)c(OC)c1	-48%	0%	-4%	-69*	i	-20
Cc1ccc(-c2nc(-c3ccncc3)no2)cc1C	?	8%	8%	31	-30%	6
Brc1ccc(-c2csc(N3CCOCC3)n2)cc1	11µM*	0%	-24%	32	-27%	4
Cc1ccnc(Nc2nc(-c3ccc(O)cc3)cs2)c1	?	-1%	-38%	15	-43%	4
O=C(NC1CCCC1)c1cc(=O)[nH]c2ccccc12	32%	0%	6%	-15	i	33*
Cc1ccc(NC(=O)CCCn2nc(C)c3c(C)n(-c4ccccc4)nc3c2=O)c(Cl)c1	-4%	1%	-6%	-13	i	-5
O=C(Cn1cc(S(=O)(=O)Cc2ccc([N+](=O)[O-])cc2)c2ccccc21)N1CCOCC1	-2%	0%	-36%	13	i	3
CCOc1ccccc1N1CCN(Cc2cn[nH]c2-c2ccc(F)cc2)CC1	-27%	-1%	-15%	-84*	-5%	-17
COc1ccccc1Cc1c(-c2cccc(Br)c2)nc2ccc(Br)cn12	-9%	.	.	-20	6%	-4
C=CCNCCOCCOc1ccc(Cl)cc1C(C)(C)C	-18%	0%	-16%	-58*	i	-20
CCCNC(=O)c1ccc2c(=O)c(O)c(-c3ccc(F)cc3)[nH]c2c1	-65%	0%	-9%	-13	-9%	14
CC(C)(C)c1ccc(/C=N/N2CCN(c3ccccn3)CC2)cc1	16%	-1%	-7%	-6	-42%	30*
Cc1ccc(C(=O)CC(=O)c2ccccc2C)c(O)c1	-29%	-1%	-8%	-50*	-31%	11
CCOC(=O)C1CCN(CC(=O)N2CCCc3c2c(=O)oc2ccc(OCc4ccccc4)cc32)CC1	.	.	11%	.	-34%	-22
CC(C)(C)c1ccc(OCC(O)CN2CCN(C(=O)c3ccccc3)CC2)cc1 (stereo not drawn)	-24%	0%	-17%	13	-2%	-11
CN(C)/C=C1/Oc2c(ccc3ccccc23)C1=O	5%	0%	?	2	i	-2
NCCCCCC(=O)Nc1ccncc1	-7%	-1%	16%	-26	-10%	-2

Bioassay records (PubChem)
